# IDE cell activ – IDE (human) activation, cell-based; activation, % at 5.96 µM; HEK cells, FAbeta-B cleavage, fluorescence polarization; 0% vehicle, 100% cell-free pure enzyme wells; 340,000 tested, 0.073% active;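 active = activation above the mean of all tested compounds plus 3 SD, set per screening campaign, cut at about 17% in these data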
# IDE inh – inhibitors of human insulin-degrading enzyme in cells; 320,000 tested, 0.41% active; HEK cells, FAbetaB cleavage, fluorescence polarization; inhibition, % at 5.59 µM; AID 434962; P14735;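 active = percent inhibition above the average of all tested compounds plus 3 SD, set per screening campaign, cut at about 16% in these data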;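 also: IDE supplied by intact live HEK cells; FP after avidin binding of uncleaved biotin substrate so inhibition keeps polarization high; 0% = DMSO wells and 100% = 60 µM reference IDE inhibitor Ii1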
# SKKanGAS inh – inhibitors of SKKanGAS S. pyogenes growth in kanamycin (SK-promoter or general growth effect) | BacTiter-Glo, 6 h | inhibition, % at 7.5 µM | 300,000 tested, 1.3% active | AID 1662;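 active = mean replicate score, as percent of positive control median, at least 50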;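 also: strain carries kanamycin resistance gene driven by streptokinase promoter and grows in 40 µg/ml kanamycin; loss of luminescence reflects streptokinase promoter inhibition or plain growth inhibition; 0% = median of DMSO wells and 100% = positive control at its reference dose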
# Exocytosis inh – blocks lytic granule exocytosis; TALL-104 LAMP-1 surface exposure, flow cytometry; cells stimulated with thapsigargin and PMA; inhibition, % at 10 µM; 360,000 tested, 0.66% active; AID 651702;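 active = inhibition above about 55%, limit read from the data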
# PP5 inh – blocks human protein phosphatase 5 activity; 320,000 tested, 0.18% active; AID 1987; purified PP5c, OMFP substrate fluorescence; inhibition, % at 6.7 µM; P53041;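 active = inhibition above the campaign's mean inhibition across all tested compounds plus 3 SD, cut at about 9.5% in these data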;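 also: 0% = DMSO only and 100% = 100 µM cantharidin control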
# PP1 inh – blocks human PP1-alpha phosphatase, a PP5 counter-screen; P62136; purified PP1alpha, OMFP fluorescence; inhibition, % at 6.7 µM; 320,000 tested, 0.9% active; AID 2235;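 active = inhibition above the mean inhibition of all tested compounds plus 3 SD, computed separately for each screening campaign, cut at about 15% in these data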
# Target sequence (P62136 whole entry, looked up): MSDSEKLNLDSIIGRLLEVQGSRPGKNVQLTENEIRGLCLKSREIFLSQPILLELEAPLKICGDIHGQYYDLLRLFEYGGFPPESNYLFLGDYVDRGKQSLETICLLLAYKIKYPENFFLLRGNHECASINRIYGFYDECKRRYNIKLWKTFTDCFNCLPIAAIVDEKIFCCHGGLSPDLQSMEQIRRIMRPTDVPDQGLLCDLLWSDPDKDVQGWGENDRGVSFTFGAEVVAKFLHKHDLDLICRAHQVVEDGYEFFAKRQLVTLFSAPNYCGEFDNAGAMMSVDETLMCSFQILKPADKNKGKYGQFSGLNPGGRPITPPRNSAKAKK
# The depositor's hits bear a star; · = no result given. Only some compounds are listed: those with a hit (about 2.8% of all), similar ones and a draw of the others.
SMILES,IDE cell activ,IDE inh,SKKanGAS inh,Exocytosis inh,PP5 inh,PP1 inh
Cc1cccc(C)c1NC(=O)C1(C)CSCC(=O)N1CCc1c[nH]c2ccccc12 (centres undefined),·,·,·,-1,·,·
COC(=O)c1ccc(C2c3[nH]c4ccccc4c3C[C@H]3C(=O)N(C)CC(=O)N23)cc1 (some centres undefined),2,7,11,17,1,-2
CCOc1ccc(Nc2cc(C)nc(-n3nc(C)cc3C)n2)cc1,0,-2,87*,2,1,7
CCc1c(C2(O)CCCCC2)[nH]c2ccc(C(F)(F)F)cc12,9,-3,69*,7,9,4
FC(F)(F)Oc1ccccc1C(c1nnnn1Cc1ccccc1)N1CCN(C/C=C/c2ccccc2)CC1 (centres undefined),·,·,·,15,·,·
N#C/C(=C(/O)c1ccc2c(c1)OCO2)c1nc2cc(C(F)(F)F)ccc2s1,7,5,52*,19,4,1
CC(C)CN=Cc1c(O)c([N+](=O)[O-])cc2oc3c(c12)CCCC3,-6,5,-8,95*,2,5
Cc1cc(/C=C2/C(=N)N3C(=NC2=O)SN=C3S(C)(=O)=O)c(C)n1-c1ccc(F)cc1,2,6,64*,-1,5,-2
CCC(C(=O)NCCCN1CCOCC1)n1c2ccccc2c2nc(=O)cc(C)n21 (centres undefined),3,1,-10,-7,3,-3
O=C(Nc1ccc(F)c(Cl)c1)c1cc(C2CCCCN2C(=O)c2cccs2)on1 (centres undefined),·,·,·,-3,·,·
c1ccc(N(c2ccccc2)c2nc(N3CCCC3)nc(-n3ccnc3)n2)cc1,1,1,79*,2,4,14
COc1ccc2nc(NC(=O)c3ccc(NS(=O)(=O)c4cccs4)cc3)sc2c1,3,4,63*,-1,2,2
COc1ccccc1OCC(=O)Nc1oc(-c2ccccc2)c(-c2ccccc2)c1C#N,1,7,·,-3,3,9
Cc1cccc(OCCn2c(=S)[nH]c3ccccc32)c1,2,4,-6,4,4,-3
CC1=CC(C)(C)N(C(=O)c2ccccc2)c2ccc(C)cc21,2,·,63*,8,·,·
COc1ccc(-n2c(SCC(=O)C(C)(C)C)nc3c(sc(=S)n3-c3ccccc3)c2=O)c(OC)c1,-3,1,-6,-19,2,16*
COc1ccc(C(C)=O)cc1CSc1nnc(-c2ccc(Cl)cc2)n1-c1ccccc1,3,3,11,73*,0,3
CCc1cccc(CC)c1NC(=S)Nc1ccccc1,3,2,-2,-3,6,-4
CC1CCN(S(=O)(=O)c2cnc[nH]2)CC1,6,5,1,2,-1,-1
CCCc1c(C)nc(N2CCN(c3ccccc3F)CC2)[nH]c1=O,4,-10,-2,1,-1,-2
COC(=O)c1ccc(CSc2nnc(NC(=O)C3CC(=O)N(c4ccc5c(c4)OCCO5)C3)s2)cc1 (centres undefined),-1,9,28,1,3,15*
OCC[C@@H]1C[C@H](O)[C@@H](O)[C@]2(OCCc3ccccc32)O1,3,4,1,-4,1,-1
COc1ccc(-c2coc3c(C(=O)NCC4CC4)cccc23)c(C)c1,·,·,·,2,·,·
Cc1c(C(=O)C(=O)NCCCn2ccnc2)c2ccccc2n1C,4,-3,-1,-7,1,0
Cc1ccc2c(c1)C(=O)C(=O)N2CCCOc1ccccc1C,-2,7,-12,52,2,15*
SMILES,IDE cell activ,IDE inh,SKKanGAS inh,Exocytosis inh,PP5 inh,PP1 inh
CCOC(=O)CCCN1CC(O)=C(c2nc(-c3ccc(Cl)cc3)cs2)C1=N,6,2,·,-2,5,17*
O=C(N/N=C/c1cccc(F)c1)c1c(O)c2ccccc2[nH]c1=O,5,6,92*,-2,3,4
CCc1ccc(/C=N/NC(=O)c2cc(-c3cccc([N+](=O)[O-])c3)n[nH]2)cc1,-9,7,-10,76*,0,5
Cc1nc(NC(=O)c2ccc(Br)o2)ccc1Br,4,·,-4,-14,·,·
Cc1cccc2c1N(CCCOc1ccc(C(C)(C)C)cc1)C(=O)C2=O,6,-1,22,36,3,14
COc1ccc(Nc2nc(NN)nc(Nc3ccc(OC)cc3)n2)cc1,1,0,50*,9,3,6
C#CCOCCOCCOCCNc1nc(N2CCN(C(=O)CCCCCCCCCCNC(=O)[C@H](CO)n3cc(CCCSC)nn3)CC2)nc(N2CCN(C(=O)CCCCCCCCCCNC(=O)[C@H](CCCCN)n3cc(C[C@@H](C)CC)nn3)CC2)n1,·,-2,28,·,5,51*
Cc1cccc(CC(Cc2nc3ccccc3[nH]2)c2nc3ccccc3[nH]2)c1 (centres undefined),1,2,61*,-2,0,3
CC(C)C[C@H](NC(=O)c1nc[nH]c1C(=O)NC(c1ccccc1)c1ccccc1)C(=O)OC(C)(C)C,-2,-6,60*,16,0,9
O=[N+]([O-])c1ccc(Nc2nc(NCCO)nc(N3CCCC3)n2)cc1,-3,3,97*,7,4,2
COC(=O)c1ccc(/C(O)=C(\C#N)c2nc3ccccc3s2)cc1,2,7,9,12,0,-3
COCCN(C(=O)Cc1cccs1)C(C(=O)NCc1ccc(OC)cc1)c1ccc(C)cc1 (centres undefined),1,-2,-5,1,4,4
COc1ccc(C2CC(c3cccs3)=NN2C(=O)CSc2nc(=O)n3ccc(C)cc3n2)cc1 (centres undefined),0,-3,15,0,4,11
O=C(Nc1nnc([C@@H]2C[C@H](O)[C@@H](CO)O2)s1)c1c(F)cccc1F,·,·,·,-3,·,·
O=C(O)CN1C(=O)/C(=C\c2ccccc2OCc2ccccc2)SC1=S,·,·,·,-6,·,·
O=c1[nH]c(C2CCN(S(=O)(=O)c3ccccc3C(F)(F)F)CC2)nc2c1nnn2Cc1cccc(F)c1,2,-4,41,15,1,16*
COc1ccc([C@H]2C[C@H](n3cc(-c4ccc(F)cc4)nn3)[C@@H](O)CN2C(=O)C2CCCCC2)cc1,·,·,·,2,·,·
COc1ccccc1CNC(=O)c1c(N)n(CCCN2CCOCC2)c2nc3ccccc3nc12,0,·,30,72*,·,·
O=C(Cc1ccccc1)N/N=C/c1cc(Br)cc(Br)c1O,6,0,112*,-2,1,-2
CC(/C=C1\SC(=S)N(NC(=O)c2ccncc2)C1=O)=C\c1ccccc1,4,0,36,8,1,-2
COc1ccc(CN(C(=O)CSc2nnc(-c3ccccc3C)o2)c2ccc(F)cc2)cc1,2,6,6,0,2,9
COc1ccc(Nc2nc(N)nc(CCl)n2)cc1,-7,1,0,57*,-1,-3
O=C1Nc2ccccc2C(O)(C(=O)NCc2ccco2)N1c1ccc(Cl)c(Cl)c1 (centres undefined),-1,10,3,-1,-8,-2

# Assay outcomes (PubChem BioAssay)
